From PubChem
Many of the other results were omitted from the sample, so hits are more common in it than they were.
ST2 IL33 inh – inhibitors of human ST2 (IL1RL1) binding to IL-33, primary screen, biochemical, AlphaLISA; Interleukin-1 receptor-like 1 (Homo sapiens), Q01638; AlphaLISA ST2-Fc/biotin-IL-33 interaction, 1 h; inhibition, % for hits at 17 µM; 78,000 tested, 2.3% active; AID 1259354, 2018; in the data active means inhibition above about 30%
Target sequence (Q01638 whole entry, looked up): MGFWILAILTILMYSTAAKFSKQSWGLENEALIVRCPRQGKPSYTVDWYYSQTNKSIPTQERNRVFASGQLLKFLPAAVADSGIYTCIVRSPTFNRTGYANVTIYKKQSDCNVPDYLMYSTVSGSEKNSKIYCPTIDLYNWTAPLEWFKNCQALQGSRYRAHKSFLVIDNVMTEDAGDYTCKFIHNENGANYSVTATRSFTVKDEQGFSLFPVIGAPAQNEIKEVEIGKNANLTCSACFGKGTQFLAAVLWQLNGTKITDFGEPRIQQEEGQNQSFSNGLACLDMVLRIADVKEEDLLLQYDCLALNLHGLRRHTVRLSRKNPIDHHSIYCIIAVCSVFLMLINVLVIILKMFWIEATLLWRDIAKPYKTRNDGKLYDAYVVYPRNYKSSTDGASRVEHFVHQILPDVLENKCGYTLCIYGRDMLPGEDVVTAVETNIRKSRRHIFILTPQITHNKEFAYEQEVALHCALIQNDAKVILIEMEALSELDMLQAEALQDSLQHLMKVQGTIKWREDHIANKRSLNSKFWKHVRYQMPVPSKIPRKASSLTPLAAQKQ
* hit, by the source's call; i = inactive; ! = not confirmed by another sample.

SMILES | ST2 IL33 inh
CC(=O)Nc1ccc(S(=O)(=O)Nc2nc3ccccc3nc2Nc2cccc(O)c2)cc1 | i
CCOC(=O)C1CCCN(C(=O)c2cn(CC)c(=O)c3cc(OC)c(OC)cc23)C1 (stereo not drawn) | i
Cc1ccc(S(=O)(=O)N=C2C=CC(=O)c3ccccc32)c(C)c1 | 61%*
CCOc1ccc2cc(C3CC(c4ccc(C)cc4)=NN3C(C)=O)c(=O)[nH]c2c1 (stereo not drawn) | i
O=C1NC(=Nc2ccccc2)SC1(CO)CO | i
CCn1ncnc1-c1c(-c2ccccc2)ncn1CCc1ccccc1OC | i
O=c1[nH]c2ccc(N=Cc3cc(O)ccc3Br)cc2[nH]1 | i
O=C(Nc1ncnc2sc3c(c12)CCCC3)c1ccco1 | i
Cc1nnc(-c2cccc(-c3cc(NCc4ccccn4)nc4[nH]ccc34)c2)o1 | 35%*
Cc1nn(CCCC(=O)Nc2cccc(Cl)c2C)c(C)c1[N+](=O)[O-] | i
O=C(CSc1ccc2nnc(-c3cccnc3)n2n1)N1CCCCC1c1ccc(F)cc1 (stereo not drawn) | i
O=c1oc(/C=C/c2cccs2)nc2sc3c(c12)CCCC3 | i
CN(CCc1ccccc1)C1(C(=O)N2CCCNCC2)Cc2ccccc2C1 | i
CN1C(=O)C(=Cc2cn(CCOc3ccccc3F)c3ccccc23)C(=O)N(C)C1=O | i
N#C/C(=C\c1ccc(I)cc1)c1nc(-c2ccc([N+](=O)[O-])cc2)cs1 | i
CCCCC1(C)OC(=O)C(=Cc2ccc(N(CC)CC)cc2)C(=O)O1 (stereo not drawn) | 33%*
CCN(CC)/C(=C\C(=O)c1ccc([N+](=O)[O-])cc1)c1ccccc1 | 31%*
COc1ccc(-c2cc(C(F)(F)F)n3nc(C(=O)N4CCCCC4)c(Cl)c3n2)cc1OC | i
O=C(c1ccc(F)cc1)c1c[nH]c2c(Cl)cccc2c1=O | i
O=[N+]([O-])c1cccc(C=Nc2ccccc2Cl)c1O | i
O=c1oc2ccccc2cc1-c1nc2ccc(Cl)cc2c(=O)[nH]1 | i
Cc1cccc(-c2ncc(CNCc3cccc4[nH]ccc34)cn2)c1 | i
C#CC1(NC(=O)C2CCN(CCOC)C2)CCCCC1 (stereo not drawn) | i
O[C@@H]1C[C@@H](c2nc(-c3ccc(F)cc3)no2)N(Cc2ccc(OC(F)(F)F)cc2)C1 | 53%*
CC(=O)Nc1ccc(-c2nc3ccc(NC(C)=O)cc3[nH]2)cc1 | i
SMILES | ST2 IL33 inh
CC1=NN(c2cccc(Br)c2)C(=O)/C1=C\c1ccc(N(C)C)cc1 | i
CCCN1CC(N2Cc3ncccc3C2=O)CC1=O (stereo not drawn) | i
CC1(C)[C@@H]2CC[C@]1(CS(=O)(=O)Nc1ccc(F)c(Cl)c1)C(=O)C2 | i
CSc1cccc(NC(=O)CN(c2ccccc2F)S(C)(=O)=O)c1 | i
CC(=O)c1ccc(N2CCN(Cc3ccccc3[N+](=O)[O-])CC2)cc1 | i
COc1cc(CN2CCCC(CCC(=O)N3CCN(C)CC3)C2)cc(OC)c1 (stereo not drawn) | i
O=C(Nc1ccc(Cl)c(-c2nc3ncccc3o2)c1)c1ccccc1F | i
O=C(CC1(O)C(=O)N(Cc2ccc(Cl)cc2)c2ccccc21)c1ccccc1O (stereo not drawn) | i
COc1cccc(C2CC(c3ccc(Br)cc3)=NN2C(=O)CCCC(=O)O)c1OC (stereo not drawn) | i
O=C(O)c1ccc(NCc2cccs2)cc1 | i
CCNC(=O)O[C@@H]1CO[C@H]2[C@@H]1OC[C@@H]2NC(=S)Nc1cccc(C(=O)OC)c1 | 34%*
CC1CCCCN1C(=O)c1cc2c(=O)n3ccccc3nc2n1C (stereo not drawn) | i
Cc1ccc(C(=O)Nc2nc(-c3ccccc3)cs2)c(Cl)c1 | i
CC(=O)c1ccc(NC2c3ccccc3C(=O)N2Cc2ccccc2)cc1 (stereo not drawn) | i
CSc1ccc(CNC(=O)C2CCC(=O)N(CCN3CCOCC3)C2)cc1 (stereo not drawn) | i
CN(C(=O)Cn1nnnc1CN1CCOCC1)C1CCCc2ccccc21 (stereo not drawn) | i
CC1CN(C(=O)c2cccc(F)c2)C(C)CN1C(=O)c1cccc(F)c1 (stereo not drawn) | 85%*
CC(=O)c1ccc(NC(=O)O[C@@H]2CO[C@H]3[C@@H]2OC[C@@H]3NC(=O)Nc2cccc(C#N)c2)cc1 | i
CC1(C)CC(=O)C2=C(C1)Nc1nc(SCc3ccccc3Cl)nn1C2c1cccnc1 (stereo not drawn) | 31%*!
O=C(N[C@H]1CCN2C(=O)c3ccccc3NC(=O)[C@H]12)C1CCCC1 | i
COc1ccc2nc(C)cc(Nc3ccc(N(C)C)cc3)c2c1 | 52%*
Cn1c2c(c3cc([N+](=O)[O-])ccc31)CCCC2=O | i
COc1ccc(-n2nc(C(=O)O)c3ccccc3c2=O)c(OC)c1 | i
O=C(Nc1ccc2nc(-c3ccco3)c(-c3ccco3)nc2c1)N1CCSCC1 | 30%*
c1cc(N2CCOCC2)ncc1-c1noc([C@@H]2CCCN2C2CCOCC2)n1 | i
